In all, about 300,000 compounds went through this assay and about 37,000 (12%) were called active. For the sample, actives were picked, then their nearest neighbours and some compounds at random. A number with no mark means an inactive call. Rule as the data show it: active = max response mostly above about 13% (no sharp cut-off); inactive = mostly below about 14%.
Assay: Cycloheximide Counterscreen for Small Molecule Inhibitors of Shiga Toxin; also: read at 38.3 µM for the half of the compounds with a filed dose; 0% is about no effect
Settings: cell reporter, cycloheximide protein synthesis inhibition counterscreen; active compounds read high

Compound	max response
COc1ccc(CNC(=O)C(C)n2nc(C)c3c(C)n(-c4ccccc4)nc3c2=O)c(OC)c1 (stereo not drawn)	-7.8%
Cc1[nH]c2ccccc2c1/C=N\NC(=O)Cn1nnc(-c2ccccc2)n1	-0.477%
CCn1cc(C(=O)OCC(=O)Nc2cccc(C)c2)c(=O)c2ccc(C)nc21	-2.42%
COc1ccc(Nc2ncnc3ccc(OC)cc23)cc1	4.47%
COc1ccc(CCNC(=O)CCc2cn(C)c3ccccc23)c(OC)c1	0.538%
O=c1c2ccccc2ncn1/N=C/c1ccccc1	40.3% (active)
NS(=O)(=O)c1ccc(CCNC(=O)c2ccc([N+](=O)[O-])cc2[N+](=O)[O-])cc1	-3.47%
Cc1nc(N2CCN(c3ccccn3)CC2)c2c(C)c(C(=O)Nc3ccc(F)c(Cl)c3)sc2n1	-3.16%
O=C(NCc1ccccn1)C1CCN(S(=O)(=O)c2ccc(Br)cc2)CC1	5.38%
O=C(COC(=O)c1ccc(Cl)nc1)NCc1ccc2c(c1)OCO2	-4.58%
Cc1cccc(-c2nc3c(c(SCC(=O)N4CCOCC4)n2)CCCC3)c1	-3.15%
Cc1nnc(N/N=C/c2cccs2)[nH]c1=O	-2.07%
CCn1cc(C(=O)NCc2ccc(OC)cc2OC)c(=O)c2ccc(C)nc21	-2.54%
COc1ccc(C2CC(c3ccccc3)=NN2C(=O)CSc2nccc(=O)[nH]2)cc1 (stereo not drawn)	40% (active)
CCc1ccccc1NC1c2ccccc2C(=O)N1c1cccnc1 (stereo not drawn)	1.65%
Cc1cccc(N2CCN(Cc3nc(C4CC4)no3)CC2)n1	-2.08%
Cn1nnc(NC(=S)NC(=O)c2ccccc2)n1	10.8%
Nc1ccc(S(=O)(=O)Nc2nccc(/C=C/c3ccc(Br)s3)n2)cc1	0.595%
O=C(c1ccc(S(=O)(=O)N2CCCC2)cc1)N1CCN(c2ccccc2F)CC1	-1.05%
COc1ccc(-c2ccc(OC(=O)NC3CCS(=O)(=O)C3)cc2)cc1 (stereo not drawn)	28.5% (active)
Cc1ccn(-c2cccc(-n3ccc(C)n3)n2)n1	91.1% (active)
CN=c1scc(-c2cc(OC)ccc2OC)n1/N=C/c1c(C)[nH]c2ccccc12	15.1% (active)
COc1cc(CN2CCCC(C(=O)c3ccc(SC)cc3)C2)cc(Cl)c1O (stereo not drawn)	4.43%
O=C1Nc2ccccc2/C1=C/c1ccnc2ccccc12	-4.29%

Compound	max response
Cn1c(=O)[nH]c(=O)c2c1nc(N1CCN(CCO)CC1)n2CCSc1nc2ccccc2s1	-5.89%
O=C(Nc1nncs1)c1ccccc1NS(=O)(=O)c1cccs1	2.77%
c1ccc2sc(NN=C3CCCC3)nc2c1	38.7% (active)
O=C1NN(c2ccccc2)C(=O)/C1=C/c1ccc(-c2cccc(C(=O)O)c2)o1	21%
CCOc1ccc(S(=O)(=O)N2CCCC(C(=O)N3CCC(C(N)=O)CC3)C2)cc1Cl (stereo not drawn)	23.5% (active)
C/C(Cc1ccccc1)=N\NC(=O)CNC(=O)c1ccc2c(c1)OCCO2	-2.54%
CC(=O)Nc1ccc(S(=O)(=O)NCC2CCC(C(=O)NCCc3ccccc3)CC2)cc1 (stereo not drawn)	-1.06%
NS(=O)(=O)c1cccnc1Nc1cccc(Cl)c1	5.31%
O=C(c1ccccc1)N1CCC(CC2CC(c3ccc(Cl)cc3)=NO2)(C(=O)NCC2CCCCC2)CC1 (stereo not drawn)	-1.39%
CCc1ccc(N2CC(C(=O)N3CCCCCC3)CC2=O)cc1 (stereo not drawn)	15.1%
COc1cccc(CNCc2ccc3c(c2)OCO3)c1	7.15%
CCC1CCCCN1C(=O)CSc1nc2c(c(=O)n1C)SC(C)C2 (stereo not drawn)	0.908%
CN1CCN(C(=O)COc2ccc(C(C)(C)C)cc2Br)CC1	-0.455%
O=C(COC(=O)c1ccc(F)cc1)NCCCc1ccccc1	-9.6%
Cc1ccc(C(=O)CSc2nc3ccccc3c(=O)n2N)o1	34.6% (active)
CN(C(=O)CCn1c(=S)oc2ccccc21)C1CCCCC1	3.76%
O=C(Nc1ccccc1)N1CCN(Cc2ccccc2)CC1	21% (active)
C/C(=N\NC(=O)c1ccc2ccccc2c1)c1cccnc1	34.4% (active)
CCC(=O)NC(Nc1nc2ccc(C)cc2s1)(C(=O)OC)C(F)(F)F (stereo not drawn)	1.01%
O=C(O)CCCC(=O)N1N=C(c2ccco2)CC1c1ccco1 (stereo not drawn)	-3.77%
CCNc1nc(Oc2ccc(C(=O)OC)cc2)nc(N2CCOCC2)n1	-3.34%
N#Cc1ccc(-c2nc3cc(C#N)c(C#N)cc3nc2-c2ccccc2)cc1C#N	18.4%
O=C(c1ccc(F)cc1)N1CCCC(C(=O)N2CCCCC2)C1 (stereo not drawn)	-3.54%
O=C(NCCc1ccccc1)C1CCN(S(=O)(=O)c2ccc(Br)s2)CC1	11.9% (active)

Compound	max response
Cc1ccnc(NC(=O)c2ccco2)n1	10.2%
CCOc1c(Cl)cc(/C=N/O)cc1OC	5.27%
CN(CCc1ccccn1)C(=O)c1ccc(OC2CCN(CCc3ccccc3)CC2)cc1	17% (active)
COc1ccc(CN2CC(C(=O)NC3CCCCC3)CC2=O)cc1 (stereo not drawn)	-2%
O=S(=O)(NCCCCCCNS(=O)(=O)c1c(F)cccc1F)c1ccc2c(c1)OCCO2	-6.04%
O=C(NC1CCCCCCC1)c1cccs1	34% (active)
CC(=O)c1cc(C#N)c(N2CC(C)OC(C)C2)nc1C (stereo not drawn)	-2.5%
CC(C(=O)NCCc1ccc(S(N)(=O)=O)cc1)N1C(=O)CC(C)(C)Sc2ccccc21 (stereo not drawn)	-1.15%
COc1ccc(S(=O)(=O)N2CCCCCC2)cc1C(=O)OCC(=O)Nc1cc(C)on1	-1.32%
COC(=O)c1ccc(CNC(=O)c2ccc3oc(C(C)C)nc3c2)cc1	49.5% (active)
CCN(CC)P(=O)(Nc1ccc(SC(F)F)cc1)c1ccc(N(C)C)cc1NC(=O)c1ccco1 (stereo not drawn)	11.5%
O=C(c1n[nH]c2c1CCC2)N1CCCC(Nc2cccc(F)c2)C1 (stereo not drawn)	10.7%
CNC(=O)c1sc(Nc2ccc(OCc3ccccc3)cc2)nc1C	10.4%
Cc1cccc(CNS(=O)(=O)c2ccc(-c3cnc(C4CC4)o3)cc2)c1	18.8%
O=C(CSc1ccc(/C=N/NC(=O)c2cccc(F)c2)o1)Nc1ccccc1	47.1% (active)
CCS(=O)(=O)N1Cc2ccccc2CC1C(=O)Nc1nc2ccc(F)cc2s1 (stereo not drawn)	77.8% (active)
CC(C)n1c(=O)c(C=Nc2ccc(Br)cc2)c(O)n(Cc2ccco2)c1=O	-2.65%
CCCn1c(NC(=O)C23CC4CC(CC(O)(C4)C2)C3)nc2ccccc21	-2.34%
Cn1c(SCC(=O)N2CCCc3ccccc32)nc2ccccc2c1=O	-3.04%
O=C(Cn1c(=O)sc2ccccc21)Nc1ccc2c(c1)OCCO2	-0.826%
CC1CC(C)CN(CCOc2cccc3ccccc23)C1 (stereo not drawn)	-3.88%
CC(Oc1ccc(Br)cc1Br)C(=O)NC1CCCC1 (stereo not drawn)	-1.67%
NC(=O)C1CCN(CC(O)CSc2ccc(F)cc2)CC1 (stereo not drawn)	-5.01%
O=C(c1ccccc1)N1CCN(C(=O)N2CCCCC2)CC1	-3.32%

Compound	max response
COc1ccc2c(c1)c1nc3n(c(=O)c1n2CC(=O)Nc1ccccc1)CCS3	-2.14%
O=C(Nc1ccccc1Cl)O/N=C(/c1ccccc1)c1ccccn1	-2.08%
O=C(COc1cccc(F)c1)Oc1ccc(C(=O)c2ccccc2)cc1	15.6%
CC(C)Oc1ccccc1C(=O)NC(CO)C(=O)O (stereo not drawn)	5.75%
COc1ccccc1N1CCN(C(=O)CSc2nnc(-c3ccoc3C)o2)CC1	-1.64%
CC(=O)c1cnc(SCCN2C(=O)c3ccccc3C2=O)nc1C	6.2%
O=C(CCN1C(=O)c2ccccc2C1=O)Nc1cccc(F)c1	-3.51%
COc1ccc(-c2cc(C(=O)NC(Cc3c[nH]c4ccccc34)C(=O)O)c(C)o2)cc1OC (stereo not drawn)	32.9% (active)
N#Cc1cc([N+](=O)[O-])ccc1NCC1CCCO1 (stereo not drawn)	-4.48%
O=C(CCSc1ccccc1)N1CCN(c2ccccc2F)CC1	48.8% (active)
S=c1[nH]nc(-c2ccco2)n1/N=C/c1ccccc1	-1.31%
O=C(O)C1CC=CC2CCN(C3CCCCC3)C(=O)C21 (stereo not drawn)	-7.95%
Cc1cc(C)nc(NC(=O)c2cccc([N+](=O)[O-])c2)c1	-2.71%
O=C(c1ccc(CS(=O)(=O)c2ccccc2)o1)N1CCN(c2ccccc2)CC1	-5.15%
CC(C)CNS(=O)(=O)c1ccc(C(=O)Nc2ccc3c(c2)OCO3)cc1	-0.729%
O=C(NCCCCc1ccccc1)C1CC(c2ccc([N+](=O)[O-])cc2)=NO1 (stereo not drawn)	1.79%
c1ccc(Nc2nc(N3CCOCC3)c3ccccc3n2)cc1	3.89%
O=C(CCl)Nc1cccc(CP(=O)(c2ccccc2)c2ccccc2)c1	-1.7%
O=C(CC1C(=O)NCCN1C(=O)c1ccc([N+](=O)[O-])cc1)Nc1cccc(Cl)c1 (stereo not drawn)	5.86%
COC(=O)c1sccc1NN1C(=O)c2ccccc2C1=O	28.6% (active)
CC1CCN(c2ccc(C(=O)Nc3nnc(C4CC4)s3)cc2[N+](=O)[O-])CC1	-2.98%
